Reference: PubChem BioAssay
Activity calls are given as the source filed them. Unless noted, how the calls were made is not given here.

Assays:
[1] = system: Wnt5a (protein binding on small-molecule microarray); experiment: Wnt5a binders on small-molecule microarray, primary screen, biophysical, 635/667 nm fluorescence (AID 1142); settings: 635 nm fluorescence, higher = more signal;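 further: fluorescence read at 667 nm with signal to noise per printed feature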
[2] = cell viability in Huh7 cells, primary screen, cytotoxicity control for HCV replication inhibitor project, CellTiter-Glo luminescence, basal, 48 h (AID 1143); settings: Huh7 HCV replicon, higher = more signal, called active from +8 up or from −8 down;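 further: Huh7 hepatoma cells carrying a hepatitis C replication reporter with no stimulus; test concentration not given here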
[3] = P. aeruginosa biofilm formation inhibitors, primary screen, PAO1 strain, BacTiter-Glo luminescence, LB-PBS (AID 1144); settings: 12 h, higher = more signal
[4] = CREB reporter modulators without forskolin, primary screen, cell-based, PC12, CRE-LacZ reporter, unstimulated (AID 1145); settings: no forskolin, luminescence, 4.5 h, higher = more signal, called active from +8 up or from −8 down
[5] = CREB reporter modulators under forskolin, primary screen, cell-based, PC12, CRE-LacZ reporter, forskolin-stimulated (AID 1146); settings: luminescence, 4.5 h, higher = more signal, called active from +8 up or from −8 down;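 further: PC12 cells with 6xCRE LacZ reporter stimulated by forskolin 10 µM; beta-galactosidase reporter signal reflecting CREB driven transcription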
[6] = molecular target: Streptavidin (Streptomyces avidinii) (UniProt P22629); experiment: streptavidin binders on small-molecule microarray, primary screen, artefact control for SMM compound annotation, biophysical, 635/667 nm fluorescence (AID 1147); settings: streptavidin binding, higher = more signal;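 further: signal reflects streptavidin binding to arrayed compounds as a control protein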
[7] = small-molecule binders of probe aInhba, primary screen, biochemical, small-molecule microarray, 635/667 nm fluorescence (AID 1148); settings: higher = more signal;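 further: score merges 667nm spot fluorescence with signal-to-noise for antibody binding to printed compounds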
Torsin-1A (Homo sapiens) [8] = molecular target: Torsin-1A (Homo sapiens) (UniProt O14656); experiment: torsin A binders from cell lysate, primary screen, small-molecule microarray, wild-type, 635/667 nm (AID 1149); settings: COS7 hTOR1A-WT lysate, 635 nm fluorescence, higher = more signal
Torsin-1A (Homo sapiens) [9] = molecular target: Torsin-1A (Homo sapiens) (UniProt O14656); experiment: small-molecule binders of mutant TOR1A in lysate, primary screen, cell lysate, small-molecule microarray, COS7 lysate, 635/667 nm fluorescence (AID 1150); settings: COS7 hTOR1A mutant lysate, 635 nm fluorescence, higher = more signal;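 further: score pools 667 nm emission and signal to noise measuring lysate protein binding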
[10] = system: Sonic hedgehog protein (Shh); experiment: small-molecule binders of Shh protein, primary screen, biochemical, small-molecule microarray, 635/667 nm fluorescence (AID 1151); settings: small-molecule microarray binding, 635 nm fluorescence; higher = more signal;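 further: Shh protein binding to compounds spotted on small-molecule microarray slides; score combines spot fluorescence intensity with signal-to-noise across triplicate slides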
[11] = E. coli DRC41 culture turbidity changes, primary screen, E. coli filamentation inducer project, strain DRC41, OD650, 48 h (AID 1152);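 further: E. coli MC1000 strain DRC41 lacking acrAB efflux pump and sulA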; settings: E. coli DRC41 (acrAB sulA), higher = more signal, called active from +8 up or from −8 down
[12] = small-molecule binders of probe aLefty1, primary screen, biochemical, small-molecule microarray, 635/667 nm fluorescence (AID 1153); settings: higher = more signal;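 further: score merges spot fluorescence with signal-to-noise ratio from the scanned slide images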
[13] = PSAC antagonists in infected red cells, primary screen, cell-based, P. falciparum Indochina, OD700, 1 h (AID 1154); settings: P. falciparum Indochina infected RBC osmotic lysis, higher = more signal, called active from +8 up or from −8 down
[14] = PSAC antagonists in infected red cells, primary screen, cell-based, P. falciparum Indochina, OD700, 2 h (AID 1155);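 further: lysis reports solute entry through the parasite surface anion channel PSAC; channel blockers reduce lysis of infected cells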; settings: P. falciparum Indochina infected erythrocytes, osmotic lysis OD700; higher = more signal, called active from +8 up or from −8 down
[15] = osmotic lysis modulators in infected erythrocytes, primary screen, PSAC antagonist project, cell-based, P. falciparum Indochina, OD700, 3 h (AID 1156); settings: higher = more signal, called active from +8 up or from −8 down
[16] = PSAC antagonists in infected red cells, primary screen, cell-based, P. falciparum Indochina, OD700, 18 h (AID 1157); settings: P. falciparum Indochina infected erythrocytes, osmotic lysis OD700, 18 h; higher = more signal, called active from +8 up or from −8 down
[17] = modulators of S6 phosphorylation in cells, primary screen, cell-based, A549, cytoblot, luminescence, serum-stimulated (AID 1158); settings: A549 phospho-S6 cytoblot, 5 h, higher = more signal;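 further: serum-stimulated A549 lung adenocarcinoma cells; signal is phosphorylated S6 detected by cytoblot immunostaining with HRP secondary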
[18] = molecular target: NADPH oxidase 2 (Homo sapiens) (UniProt P04839); experiment: NOX2-dependent H2O2 signal modulators, primary screen, NOX inhibitor project, cell-based, HEK293-NOX2, PMA-stimulated, Amplex Red fluorescence (AID 1159); settings: 45 min, higher = more signal, called active from +8 up or from −8 down; further: test concentration not given here
[19] = molecular target: NADPH oxidase 4 (Homo sapiens) (UniProt Q9NPH5); experiment: NOX4-dependent H2O2 signal modulators, primary screen, NOX inhibitor project, cell-based, HEK293-NOX4, tetracycline-induced, Amplex Red fluorescence (AID 1160); settings: 45 min, higher = more signal, called active from +8 up or from −8 down
[20] = molecular target: NADPH oxidase 5 (Homo sapiens) (UniProt Q96PH1); experiment: NOX5-dependent H2O2 signal modulators, primary screen, NOX inhibitor project, cell-based, HEK293-NOX5, Amplex Red fluorescence (AID 1161); settings: HEK293-NOX5, ionomycin, 45 min, higher = more signal
Sequence of NADPH oxidase 5 (Homo sapiens) (Q96PH1 whole entry, looked up): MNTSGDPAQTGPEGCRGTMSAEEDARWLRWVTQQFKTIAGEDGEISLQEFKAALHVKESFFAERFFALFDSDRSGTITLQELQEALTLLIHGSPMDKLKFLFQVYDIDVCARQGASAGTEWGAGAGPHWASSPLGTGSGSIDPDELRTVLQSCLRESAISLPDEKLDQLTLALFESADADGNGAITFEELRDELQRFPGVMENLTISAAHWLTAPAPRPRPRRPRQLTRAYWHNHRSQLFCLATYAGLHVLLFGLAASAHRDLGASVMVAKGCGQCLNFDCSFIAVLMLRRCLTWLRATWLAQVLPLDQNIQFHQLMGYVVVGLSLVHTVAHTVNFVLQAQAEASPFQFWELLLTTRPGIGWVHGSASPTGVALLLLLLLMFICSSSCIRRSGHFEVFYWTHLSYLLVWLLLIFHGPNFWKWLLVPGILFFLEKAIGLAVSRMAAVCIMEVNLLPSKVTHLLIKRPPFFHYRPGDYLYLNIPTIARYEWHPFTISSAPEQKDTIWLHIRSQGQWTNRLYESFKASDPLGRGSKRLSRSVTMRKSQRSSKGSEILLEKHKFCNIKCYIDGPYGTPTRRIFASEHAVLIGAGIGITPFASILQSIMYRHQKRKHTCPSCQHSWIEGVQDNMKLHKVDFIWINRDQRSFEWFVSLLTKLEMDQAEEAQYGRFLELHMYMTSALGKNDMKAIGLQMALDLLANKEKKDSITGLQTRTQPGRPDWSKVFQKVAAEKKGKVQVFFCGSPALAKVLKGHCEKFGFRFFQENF

Sequence of NADPH oxidase 4 (Homo sapiens) (Q9NPH5 whole entry, looked up): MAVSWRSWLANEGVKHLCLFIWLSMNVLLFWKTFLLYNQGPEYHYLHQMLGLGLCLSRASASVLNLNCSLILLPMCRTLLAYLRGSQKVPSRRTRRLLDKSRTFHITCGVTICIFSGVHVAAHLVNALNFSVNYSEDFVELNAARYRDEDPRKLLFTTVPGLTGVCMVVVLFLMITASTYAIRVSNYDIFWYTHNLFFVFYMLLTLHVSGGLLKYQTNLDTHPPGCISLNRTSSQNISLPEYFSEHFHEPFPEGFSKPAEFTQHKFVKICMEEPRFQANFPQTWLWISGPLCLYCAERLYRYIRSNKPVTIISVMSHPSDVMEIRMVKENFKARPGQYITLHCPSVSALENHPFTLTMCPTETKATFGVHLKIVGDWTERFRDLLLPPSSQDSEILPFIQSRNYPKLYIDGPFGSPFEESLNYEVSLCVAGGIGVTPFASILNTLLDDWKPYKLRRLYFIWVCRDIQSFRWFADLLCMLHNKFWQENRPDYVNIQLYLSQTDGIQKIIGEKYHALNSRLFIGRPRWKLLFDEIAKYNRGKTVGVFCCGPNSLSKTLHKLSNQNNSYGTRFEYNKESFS
Sequence of Torsin-1A (Homo sapiens) (O14656 whole entry, looked up): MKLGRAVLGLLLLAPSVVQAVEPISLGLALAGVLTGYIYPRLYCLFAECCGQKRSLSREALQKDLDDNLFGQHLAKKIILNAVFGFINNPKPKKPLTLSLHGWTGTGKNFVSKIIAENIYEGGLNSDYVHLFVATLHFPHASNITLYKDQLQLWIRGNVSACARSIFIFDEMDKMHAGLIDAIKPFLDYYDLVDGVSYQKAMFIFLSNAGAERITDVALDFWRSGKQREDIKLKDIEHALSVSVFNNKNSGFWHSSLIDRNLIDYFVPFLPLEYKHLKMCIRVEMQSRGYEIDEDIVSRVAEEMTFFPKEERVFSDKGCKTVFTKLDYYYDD
Sequence of Streptavidin (Streptomyces avidinii) (P22629 whole entry, looked up): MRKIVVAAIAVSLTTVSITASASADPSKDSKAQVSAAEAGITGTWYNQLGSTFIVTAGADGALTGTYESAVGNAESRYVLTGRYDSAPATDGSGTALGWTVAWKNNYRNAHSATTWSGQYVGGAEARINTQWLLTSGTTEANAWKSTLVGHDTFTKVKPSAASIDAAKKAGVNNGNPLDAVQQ
Sequence of NADPH oxidase 2 (Homo sapiens) (P04839 whole entry, looked up): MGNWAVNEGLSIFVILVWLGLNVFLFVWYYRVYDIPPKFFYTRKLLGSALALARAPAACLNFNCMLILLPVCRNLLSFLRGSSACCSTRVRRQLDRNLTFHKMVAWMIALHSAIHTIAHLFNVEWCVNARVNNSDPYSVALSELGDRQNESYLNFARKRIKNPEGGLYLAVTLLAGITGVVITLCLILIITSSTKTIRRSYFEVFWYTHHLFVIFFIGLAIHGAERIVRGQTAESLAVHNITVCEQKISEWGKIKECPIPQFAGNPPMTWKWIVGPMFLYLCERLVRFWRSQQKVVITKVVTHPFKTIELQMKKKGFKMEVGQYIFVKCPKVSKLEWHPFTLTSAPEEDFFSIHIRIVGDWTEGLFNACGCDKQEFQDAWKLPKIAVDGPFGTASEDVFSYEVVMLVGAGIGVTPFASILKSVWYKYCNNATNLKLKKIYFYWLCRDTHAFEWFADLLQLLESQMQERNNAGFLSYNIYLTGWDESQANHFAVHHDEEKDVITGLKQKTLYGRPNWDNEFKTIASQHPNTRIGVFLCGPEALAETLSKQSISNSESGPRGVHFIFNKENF

Compound	composite z-score [1]	z-score [2]	z-score [3]	z-score [4]	z-score [5]	composite z-score [6]	composite z-score [7]	composite z-score (Torsin-1A (Homo sapiens) [8])	composite z-score (Torsin-1A (Homo sapiens) [9])	composite z-score [10]	z-score [11]	composite z-score [12]	z-score [13]	z-score [14]	z-score [15]	z-score [16]	z-score [17]	z-score [18]	z-score [19]	z-score [20]
C=C(CCCC)/C(=C/C[C@H](OC(=O)c1ccncc1)c1ccc(CO)o1)c1cc(C(=O)OC)ccc1OC	0.0136	-0.441 (inactive)	-0.525 (inactive)	0.201 (inactive)	2.68 (inactive)	0.551	0.221	0.428	0.646	1.63	-0.432 (inactive)	0.178	4.31 (inactive)	0.756 (inactive)	2.04 (inactive)	0.332 (inactive)	-0.247	-0.582 (inactive)	-0.903 (inactive)	-1.57
COC(=O)[C@@]1(Cc2ccc(F)cc2)[C@@H]2[C@@H](CC(=O)[C@H]2CC(=O)C(=O)N2CCCC2)CN1C(=O)c1ccccc1	0.603	-2.93 (inactive)	0.925 (inactive)	0.766 (inactive)	0.526 (inactive)	1.48	1.4	0.0262	0.666	-0.695	-1.75 (inactive)	1.33	1.76 (inactive)	0.367 (inactive)	0.747 (inactive)	0.935 (inactive)	-0.502	0.67 (inactive)	0.478 (inactive)	1.28
COCCOC(=O)N1C(=O)[C@@]2(c3cc(C#CC4(O)CCCCCC4)ccc31)[C@H](C(=O)N1CCc3cc(OC)c(OC)cc3C1)[C@H]1C(=O)O[C@H](c3ccccc3)[C@H](c3ccccc3)N1[C@@H]2c1ccccc1OCCO	0.855	-2.18 (inactive)	1.66 (inactive)	0.0736 (inactive)	3.93 (inactive)	0.149	0.448	0.0869	0.326	1.29	0.803 (inactive)	0.496	1.39 (inactive)	1.15 (inactive)	0.496 (inactive)	0.655 (inactive)	-0.0095	2.73 (inactive)	-0.879 (inactive)	0.554
C=CCOC(=O)[C@@H]1[C@H]2C(=O)O[C@H](c3ccccc3)[C@H](c3ccccc3)N2[C@H](c2ccc(OCCOC(=O)[C@@H]3C[C@@H]4C(=O)N5CCC[C@H]5C(=O)N4[C@@H]3c3cccc(OCCO)c3)cc2)[C@@]12C(=O)Nc1ccc(I)cc12	0.667	-1.77 (inactive)	-0.49 (inactive)	-1.2 (inactive)	-0.725 (inactive)	0.161	-0.0221	0.85	0.623	2.01	0.745 (inactive)	-0.462	3.47 (inactive)	1.87 (inactive)	3.63 (inactive)	0.938 (inactive)	0.198	1.82 (inactive)	1.64 (inactive)	1.73
C[C@]12C(=O)N(CCCO)[C@@H]3C(=O)N(c4ccc(Cl)cc4)CC=CC31O[C@@H]1/C=C\CCCOC(=O)C12 (stereo not given in full)	-0.408	0.231 (inactive)	0.993 (inactive)	-0.212 (inactive)	-0.221 (inactive)	-1.19	-0.218	-1.88	-1.13	0.399	-0.511 (inactive)	-0.0203	1.29 (inactive)	0.396 (inactive)	-0.423 (inactive)	0.211 (inactive)	-0.332	1.53 (inactive)	0.84 (inactive)	2.71
COc1ccc([Si](C)(C)[C@H]2[C@H](CC(=O)N3CCC[C@H]3CO)O[C@@]3(C(=O)N(Cc4ccc(N5C(=O)c6cccc7cccc5c67)cc4)c4ccccc43)[C@@H]2C)cc1	0.213	-3.73 (inactive)	0.0403 (inactive)	0.543 (inactive)	-0.594 (inactive)	0.197	0.134	0.81	0.397	2.05	-0.0217 (inactive)	0.0903	6.9 (inactive)	1.31 (inactive)	1.72 (inactive)	0.771 (inactive)	0.298	1.86 (inactive)	1.19 (inactive)	2.62
COCCOC(=O)N1C(=O)[C@@]2(c3cc(C#CC4(O)CCCCCC4)ccc31)[C@H](C(=O)NC[C@H](O)c1ccccc1)[C@H]1C(=O)O[C@H](c3ccccc3)[C@H](c3ccccc3)N1[C@@H]2c1ccc(OCCO)cc1	-0.0894	-3.38 (inactive)	-0.401 (inactive)	-0.285 (inactive)	0.0759 (inactive)	-0.0815	0.217	0.0969	0.124	1.72	1.07 (inactive)	-0.007	3.85 (inactive)	1.58 (inactive)	-1.29 (inactive)	1.03 (inactive)	0.0102	1.55 (inactive)	1.01 (inactive)	0.979
C=CC[C@]1(C(=O)NCC(O)CO)N=C(c2ccc(OCCCO)cc2)O[C@H]1c1ccccc1N=[N+]=[N-] (stereo not given in full)	0.257	-1.4 (inactive)	-0.323 (inactive)	1.24 (inactive)	-0.652 (inactive)	1.4	0.215	0.16	1.46	-0.723	0.33 (inactive)	0.658	34.3 (active)	30.5 (active)	2 (inactive)	7.28 (inactive)	-0.33	-0.357 (inactive)	1.74 (inactive)	0.781
COCCCNC(=O)[C@]1(CCS(=O)(=O)c2ccccc2)N=C(c2ccc(OCCCO)cc2)O[C@@H]1c1ccccc1	0.118	-1.63 (inactive)	-0.812 (inactive)	0.638 (inactive)	-1.33 (inactive)	1.43	0.371	0.972	1.33	0.306	0.664 (inactive)	1.12	26 (active)	9.64 (active)	2.14 (inactive)	1.82 (inactive)	-0.108	-0.0777 (inactive)	1.72 (inactive)	0.88
